Test systems include T-47D breast; BT-549 breast; MDA-MB-435 melanoma; SW-620 colon; MCF7 breast; HCT-116 colon; HCC-2998 colon; KM12 colon.
Holding throughout (experiment): NCI-60 one-dose screen, 48 h (100 = growth as untreated, 0 = no growth, -100 = all killed)
What all share (conditions): 10 µM unless noted

Where “and” joins values, the source holds several entries; their conditions need not be identical. Equal values may be shown once. About 83,000 compounds went through this panel and 20% of them were active in at least one assay; those are over-represented in the sample as a whole.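 96-well plates, one dose, 48 hours. Percent growth reported; active if below 10.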 Calls of active or inactive are those of the source.

`c1ccc(Cc2cccc[n+]2C(c2ccccc2)c2ccccc2)cc1`: the growth is 3.66% (active) with T-47D breast; 29.8% (inactive) in the assay on BT-549 breast; 40% (inactive) in the assay with MDA-MB-435 melanoma; 81.2% (inactive) in the assay with SW-620 colon; 34.6% (inactive) in the assay with MCF7 breast; 49.2% (inactive) with HCT-116 colon. In addition, the growth in the assay with HCC-2998 colon was 40.7% (inactive); with KM12 colon it was 42.4% (inactive).
`Cc1nc(Nc2ncc(C(=O)Nc3c(C)cccc3Cl)s2)cc(N2CCN(CCO)CC2)n1`: the growth in the assay on T-47D breast is 40.8% (inactive) and -2.8% (active); in the assay on BT-549 breast it was 55.3% (inactive) and 32.2% (inactive); in the assay on MDA-MB-435 melanoma, 62.6% (inactive) and 27.1% (inactive); with SW-620 colon, 103% (inactive) and 52.6% (inactive); in the assay on MCF7 breast, 66.1% (inactive) and 54.4% (inactive); in the assay with HCT-116 colon, 40.7% (inactive) and 2.99% (active). The growth in the assay on HCC-2998 colon was 110% (inactive) and 81% (inactive); with KM12 colon it was 81.3% (inactive) and 28.1% (inactive).
For the molecule `CCNC(=O)Nc1ncccc1OCc1ccc(F)cc1`, the growth in the assay on T-47D breast is 90.3% (inactive); in the assay with BT-549 breast it was 114% (inactive); in the assay on MDA-MB-435 melanoma, 101% (inactive); in the assay on SW-620 colon, 104% (inactive); in the assay on MCF7 breast, 84% (inactive); in the assay on HCT-116 colon, 97.9% (inactive). Moreover, the values for the growth with HCC-2998 colon and in the assay on KM12 colon were 91.2% (inactive) and 88.1% (inactive), respectively.
As to `O=C1CCc2c(sc3[nH]c(=S)n(Cc4ccc(Cl)cc4)c(=O)c23)C1`, the growth with T-47D breast was -3.14% (active); in the assay on BT-549 breast, -10.1% (active); in the assay on MDA-MB-435 melanoma, 11.3% (inactive); with SW-620 colon, 16.5% (inactive); in the assay on MCF7 breast, 6.24% (active); in the assay with HCT-116 colon, 5.99% (active). Also, the results for the growth with HCC-2998 colon and with KM12 colon were 4.16% (active) and -45.8% (active), respectively.
In the case of `Clc1ccc(Nc2nc(Nc3ccc(Cl)cc3)nc(Nc3ccc(-c4cc(-c5cccc(Cl)c5)on4)cc3)n2)cc1`, the growth with T-47D breast was 83.3% (inactive); with BT-549 breast it was 98.6% (inactive); with MDA-MB-435 melanoma, 104% (inactive); with SW-620 colon, 96.6% (inactive); in the assay with MCF7 breast, 86.6% (inactive); with HCT-116 colon it was 99.6% (inactive). The growth in the assay with HCC-2998 colon was 121% (inactive); in the assay with KM12 colon it was 104% (inactive).
With `BrC1=C(Br)C(Br)(Br)C(Br)=C1Br`, the growth in the assay on T-47D breast was 77.9% (inactive); in the assay on BT-549 breast, 88.9% (inactive); with MDA-MB-435 melanoma it was 75.6% (inactive); in the assay on SW-620 colon, 80.1% (inactive); in the assay with MCF7 breast it was 50% (inactive); in the assay with HCT-116 colon it was 65.1% (inactive). For the same molecule, the growth in the assay on HCC-2998 colon and in the assay on KM12 colon was 103% (inactive) in each case.
Regarding `Nc1c(C(=O)Nc2ccncc2)sc2nc3c(cc12)CCCCCCCC3`, the growth in the assay with T-47D breast was -71.2% (active); with BT-549 breast, -60.8% (active); with MDA-MB-435 melanoma, -89.9% (active); in the assay on SW-620 colon, -69.2% (active); in the assay with MCF7 breast, -83.4% (active); in the assay with HCT-116 colon it was -76.3% (active). In addition, the figures for the growth in the assay with HCC-2998 colon and in the assay with KM12 colon were -54.3% (active) and -80.4% (active), respectively.
Consider `CCOC(=O)N(O)c1ccc(/C=C/c2ccccc2)cc1`, for which the growth in the assay on T-47D breast is 11.2% (inactive) and 5.56% (active); with BT-549 breast, 78.1% (inactive) and 69.9% (inactive); with MDA-MB-435 melanoma, 84.6% (inactive) and 84.1% (inactive); in the assay with SW-620 colon, 60.2% (inactive) and 46.6% (inactive); with MCF7 breast it was 8.37% (active) and 10.4% (inactive); in the assay with HCT-116 colon, 11.2% (inactive) and 17.6% (inactive). The growth in the assay with HCC-2998 colon was 59.3% (inactive) and 66.4% (inactive); with KM12 colon, 78.5% (inactive) and 64.9% (inactive).
Consider `CCCCC1COc2cccc3c2N1C=C/C3=C\C(=O)N(C)c1cccc(Cl)c1` (stereo not given), for which the growth in the assay on T-47D breast was 88.7% (inactive); in the assay with BT-549 breast it was 107% (inactive); with MDA-MB-435 melanoma it was 101% (inactive); with SW-620 colon it was 102% (inactive); in the assay with MCF7 breast it was 104% (inactive); in the assay on HCT-116 colon, 91.2% (inactive). In addition, the growth was 111% (inactive) with HCC-2998 colon and 105% (inactive) in the assay with KM12 colon.
With `CCCCCCCCCCCCCCCC(=O)O[C@@H]1[C@@H](O)[C@@H](O)C([C@H](NC(=O)[C@@H]2C[C@@H](CCC)CN2C)[C@H](C)Cl)O[C@@H]1SC` (stereo not given in full), the growth in the assay with T-47D breast is 96.1% (inactive); with BT-549 breast, 99.4% (inactive); in the assay with MDA-MB-435 melanoma, 107% (inactive); in the assay on SW-620 colon, 114% (inactive); in the assay with MCF7 breast, 102% (inactive); with HCT-116 colon, 103% (inactive). For the same molecule, the growth in the assay on HCC-2998 colon is 115% (inactive); in the assay with KM12 colon, 101% (inactive).
Consider `Cc1ccc2nc3ccccc3c(NCc3ccc(Cl)cc3)c2c1`, for which the growth is 57.9% (inactive) in the assay on T-47D breast; 75.6% (inactive) in the assay with BT-549 breast; 70.3% (inactive) in the assay with MDA-MB-435 melanoma; 32.1% (inactive) with SW-620 colon; -20.8% (active) with MCF7 breast; 14.7% (inactive) with HCT-116 colon. For the same molecule, the results for the growth in the assay on HCC-2998 colon and with KM12 colon were -79% (active) and 77.1% (inactive), respectively.
As for `C=C(C)[C@@H]1CC[C@]2(C)[C@H](CC(=O)N[C@H]3[C@@H]4C[C@](C)(C(=O)OC)CC[C@]4(C)CC[C@]32C)[C@@]1(C)CCC#N`, the growth is 63.6% (inactive) in the assay with T-47D breast; 72.1% (inactive) in the assay on BT-549 breast; 87.8% (inactive) in the assay with MDA-MB-435 melanoma; 93% (inactive) with SW-620 colon; 73.8% (inactive) in the assay with MCF7 breast; 72.2% (inactive) with HCT-116 colon. The growth with HCC-2998 colon was 100% (inactive); in the assay with KM12 colon, 79.6% (inactive).
Turning to `N#CSc1c[nH]c2ccc(/C=C/C(=O)/C=C(/C=C/c3ccc4[nH]cc(SC#N)c4c3)OB(F)F)cc12`, the growth was -7.65% (active) in the assay on T-47D breast; -10.2% (active) in the assay with BT-549 breast; -77.4% (active) in the assay with MDA-MB-435 melanoma; 2.13% (active) with SW-620 colon; 7.23% (active) in the assay on MCF7 breast; -49.5% (active) in the assay on HCT-116 colon. Also, the figures for the growth with HCC-2998 colon and in the assay with KM12 colon were 31.9% (inactive) and 19.6% (inactive), respectively.
As for `CCCCCCCCCCCCCCCC[N+](C)(C)CCN(Cc1ccc(OC)cc1)c1ncccn1`, the growth was -5.46% (active) and 42.2% (inactive) with T-47D breast; -75% (active) and 61.8% (inactive) in the assay on BT-549 breast; -96.8% (active) with MDA-MB-435 melanoma; -86% (active) and 76.9% (inactive) with SW-620 colon; 20.1% (inactive) and 47.6% (inactive) in the assay with MCF7 breast; -85.6% (active) and -62.4% (active) in the assay on HCT-116 colon. In addition, the growth is -76% (active) and 50.2% (inactive) in the assay with HCC-2998 colon; -100% (active) and 33.6% (inactive) in the assay on KM12 colon.
For `CCCCCCCCCCCCCCCCCCOc1cccc(CC(=O)OCC[N+](CC)(CC)CC)c1`, the growth is 52.7% (inactive) in the assay on T-47D breast; 86.9% (inactive) in the assay on BT-549 breast; 82.1% (inactive) in the assay on MDA-MB-435 melanoma; 78.6% (inactive) with SW-620 colon; 32.7% (inactive) in the assay on MCF7 breast; 51.7% (inactive) in the assay on HCT-116 colon. Moreover, the growth is 56.1% (inactive) with HCC-2998 colon and 83.3% (inactive) with KM12 colon.

The record behind these values is PubChem BioAssay (NCI).
